# Where “and” joins values, the source holds several entries; their conditions need not be identical. Identical values can stand only once. This is part of a sample that, as a whole, favours compounds with a hit. Of some 79,000 tested, about 15% had one in any assay. A number with no mark means an inactive call. Calls of active or inactive are those of the source. Cut-off read from the data, not from the text of the source: active = growth inhibition above about 70%; inactive = the rest.
# Tests used:
# [1] = NCI Yeast Anticancer Drug Screen. Data for the rad50 strain (AID 155);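 note: 0% = growth of vehicle-only cultures of the same strain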; conditions: S. cerevisiae rad50 strain growth inhibition; at 50.0 µM; active compounds read high
# Procedure, shortened: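 Readout: growth inhibition relative to vehicle-treated cultures. Compound exposure was carried out in a genetically defined yeast strain deficient in DNA damage repair.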
# [2] = NCI Yeast Anticancer Drug Screen. Data for the mec2-1 strain (AID 157); conditions: S. cerevisiae mec2-1 strain, at 50.0 µM, active compounds read high
# Procedure, shortened: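 Each compound was tested on mec2-1 yeast, a strain altered in DNA damage repair or cell cycle control. Growth inhibition is reported relative to vehicle.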
# [3] = NCI Yeast Anticancer Drug Screen. Data for the sgs1 mgt1 strain (AID 161);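 note: 0% = growth of cultures given vehicle only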; conditions: S. cerevisiae sgs1 mgt1 strain, at 50.0 µM, active compounds read high
# Procedure, shortened: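 Mutant yeast exposed to compound; growth scored against vehicle-only wells.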
# [4] = NCI Yeast Anticancer Drug Screen. Data for the cln2 rad14 strain (AID 165);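 note: 0% = growth equal to vehicle treated cultures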; conditions: S. cerevisiae cln2 rad14 strain, at 50.0 µM, active compounds read high
# Procedure, shortened: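 Test compounds were added to cln2 rad14 yeast cultures; inhibition of growth was then determined by comparison with vehicle treatment.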
# [5] = NCI Yeast Anticancer Drug Screen. Data for the bub3 strain (AID 167); conditions: S. cerevisiae bub3 mutant strain, at 50.0 µM, active compounds read high
# Procedure, shortened: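 Readout: yeast growth inhibition, expressed relative to vehicle-only wells. The test organism is a mutant strain from a panel with lesions in DNA repair or checkpoint genes.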
# [6] = NCI Yeast Anticancer Drug Screen. Data for the mlh1 rad18 strain (AID 175); conditions: S. cerevisiae mlh1 rad18 strain growth inhibition; at 50.0 µM; active compounds read high
# Procedure, shortened: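 Inhibition values reflect reduced growth of mutant yeast versus vehicle-treated controls following compound exposure; the mutations affect DNA damage repair.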
Compound,growth inhibition [1],growth inhibition [2],growth inhibition [3],growth inhibition [4],growth inhibition [5],growth inhibition [6]
CC(C)N1COC2Cc3ccccc3CC21 (stereo not given),-7.15%,1.65%,-29%,10.1%,-20.2%,-16.9%
CC1(C)N=C(NN=C2CCCCC2)SP1(=O)NNc1ncccn1 (stereo not given),30.1%,11.7%,25.8%,1.95%,15.1%,23.2%
CCOP(=S)(OCC)OCC1OC(OC)C2OC(C)(C)OC12 (stereo not given),-26.2%,1.9%,-2.45%,-35.4%,11.8%,4.4%
c1cc[c]([Ge]([c]2ccccc2)[c]2ccccc2)cc1.c1cc[c]([Ge]([c]2ccccc2)[c]2ccccc2)cc1,7.75%,1.45%,-1.7%,-4%,4.8%,-3.65%
CCN(CCCl)c1ccc(NC(=O)c2cc(C(=O)NCCN(C)C)cc(C(=O)Nc3ccc(N(CC)CCCl)cc3)c2)cc1,35%,-23.9%,-15.8%,2.95%,-1.4%,12.5%
O=C(O)COc1ccc(Cl)cc1Cl (tested in a mixture with another compound),-0.5%,-3.35%,14.7%,-19.1%,-9.5%,-0.9%
Cc1ccc2c(O)c3c(cc2c1)C(=O)c1c2c(cc(O)c1C3=O)C1(C)OC(O2)C(O)C(N(C)C)C1O (stereo not given),86.7% (active),87.9% (active),90.9% (active),87.7% (active),87.8% (active),85.5% (active)
C#CC1(O)CCCCCC1,11.6%,3.45%,-7.55%,8.55%,12.4%,6.8%
CCCCC(=O)O.[Ni],-11.2%,-2.65%,-9.7%,-32%,-30.9%,-14.1%
CNC(Cc1ccccc1)c1ccc(OC)cc1 (stereo not given),27.1%,17.2%,32.3%,5.75%,34.6%,35.6%
CC1OC(O[C@H]2C[C@@H](O)[C@]3(CO)[C@H]4[C@H](O)C[C@]5(C)[C@@H](C6=CC(=O)OC6)CC[C@]5(O)[C@@H]4CC[C@]3(O)C2)C(O)C(O)C1O (stereo not given in full),-6.7%,1.15%,5.05%,20.9%,-1.2%,-47.5%
CCOC(=O)C1(O)N=C(c2ccccc2)c2ccccc2-n2cccc21 (stereo not given),-21.4%,-45.2%,-2.6%,-23.9%,10.2%,-3.2%
CC(C)=CC(=O)N(C)C1C2CN3CCC(O2)C13 (stereo not given),7.3%,14.6%,14.1%,43.9%,29.9%,21.6%
O=C1NC(=S)NC(=O)C1=Cc1cccc2cc3ccccc3cc12,97.7% (active),98.8% (active),98.5% (active),93.3% (active),98.1% (active),97% (active)
N#CNc1nnnn1-c1ccccc1 (tested in a mixture with another compound),7.7%,9.35%,0.55%,44.4%,11.8%,-16.9%
Cc1ccc(-n2cnc3c(N(CCCl)CCCl)ncnc32)cc1,10.3%,0.55%,-1.45%,5.55%,23.5%,-3.15%
O=C(Nc1cccc(F)c1)c1c(O)[nH]c(=S)[nH]c1=O,26.1%,14.3%,38.4%,10.9%,21.3%,40.2%
Cc1c2ccccc2c(CNCCSCCCl)c2ccc3ccccc3c12,97.2% (active),98.5% (active),98.4% (active),98.3% (active),97.5% (active),98.8% (active)
O=C1C2CCN(CC2)C1Cc1ccccc1 (stereo not given),-10.2% and -4.55%,1.95% and 2.95%,-8.7% and 4.4%,-4.3% and -0.15%,-18.3% and -2.8%,-15.4% and 2.95%
O=c1[nH]c(=S)[nH]c(O)c1/C=C1\C=CC=N1,-22.9%,-3.95%,-3.45%,1.85%,3.3%,-14.1%

# From PubChem BioAssay (NCI)
